{
  "source": "PubChem BioAssay AID624134",
  "about": "(Broad Institute, 2012)",
  "note": "Screen size: about 1,600 compounds; about 1,100 (69%) were called active. The set was probably picked from earlier hits. These entries were drawn from the full list. Entries with a potency or affinity are not part of this list. Records with an inconclusive call do not appear. A number with no mark means an inactive call.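 The calls were made as follows: active = signal drop with fitted half-maximal concentration no higher than twice the top valid tested concentration; inconclusive = flat curve with 30 to 70% signal loss, or poor fit; inactive = the rest, including signal rises and flat curves within 30%.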",
  "data": [
    {"test": "loss of viability in HepG2 cells – cell-based, CellTiter-Glo, cherry-picked, cytotoxicity control for Shn3 inhibitor project, dose response (AID 624134);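 also: 0% = median of neutral control wells and -100% = median of positive control wells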", "conditions": "CellTiter-Glo ATP luminescence, 48 h; series mostly up to 35 µM; activity change, negative = cytotoxicity: at the top concentration", "units": {"activity change, negative = cytotoxicity": "%"}, "values": [
      {"smiles": "O=C(OCCN1C(=O)c2cccc3c(N4CCOCC4)ccc(c23)C1=O)c1ccccc1Cl", "activity change, negative = cytotoxicity": 2.34},
      {"smiles": "COc1ccc(C(=O)OCC(=O)Nc2ccc3[nH]c(=O)[nH]c3c2)cc1", "activity change, negative = cytotoxicity": -7.95},
      {"smiles": "Cc1cccc(C(C)(C)C)c1OCCN1CCCC1", "activity change, negative = cytotoxicity": 1.96},
      {"smiles": "CCOC(=O)Cc1csc(SCC(=O)c2c(N)n(CC(C)C)c(=O)n(C)c2=O)n1", "activity change, negative = cytotoxicity": -10.9},
      {"smiles": "S=C(Nc1ccccc1)Nc1ccc(OCc2ccc(Cl)cc2Cl)cc1", "activity change, negative = cytotoxicity": 42},
      {"smiles": "COc1ccc2c(c1)c(CC(=O)Nc1cc(C)ccc1C)c(C)n2C(=O)c1ccc(Cl)cc1", "activity change, negative = cytotoxicity": -11.7},
      {"smiles": "CCCCN1CC(COCc2ccccc2)Oc2cccc(Oc3cc(C)c(C)c(C)c3)c2S1(=O)=O", "note": "(stereo not drawn)", "activity change, negative = cytotoxicity": -10.9},
      {"smiles": "O=C(CSc1nc(C(F)(F)F)cc(=O)[nH]1)N1CCCC1", "activity change, negative = cytotoxicity": -6.06},
      {"smiles": "Clc1ccc(-c2cc(-c3nnc4n3CCCCC4)c3ccccc3n2)cc1", "activity change, negative = cytotoxicity": -33.7},
      {"smiles": "Cc1cc(CN2CCOCC2)c(O)c(C2(C)CCCCC2)c1", "activity change, negative = cytotoxicity": 12.9},
      {"smiles": "Oc1c(CN2CCN(c3ccccc3)CC2)cc(Br)c2cccnc12", "activity change, negative = cytotoxicity": -23.7},
      {"smiles": "Cc1ccnc(N/C=C(/NC(=O)c2ccccc2)C(=O)N/N=C\\c2ccc(F)cc2)n1", "activity change, negative = cytotoxicity": -1.6},
      {"smiles": "CCS(=O)(=O)c1ccc2oc(SCC(=O)N3CCCCC3)nc2c1", "activity change, negative = cytotoxicity": -4.82},
      {"smiles": "Oc1ccc(-c2csc(Nc3cccc4ccccc34)n2)cc1O", "activity change, negative = cytotoxicity": -12.1},
      {"smiles": "CCC(=O)c1cn(CC(=O)Nc2ccccc2Cl)c2ccccc12", "activity change, negative = cytotoxicity": -8.14},
      {"smiles": "O=C(Cn1cc(C(=O)c2ccco2)c2ccccc21)Nc1ccccc1F", "activity change, negative = cytotoxicity": -32.2},
      {"smiles": "NS(=O)(=O)c1ccc(CNC(=S)NC(=O)c2ccco2)cc1", "activity change, negative = cytotoxicity": -1.37},
      {"smiles": "Cc1ccc(-c2nnc(N3CCC(C)CC3)c3ccccc23)cc1C", "activity change, negative = cytotoxicity": -27.1},
      {"smiles": "C[C@@H]1CN([C@H](C)CO)C(=O)c2cc(Br)cnc2O[C@H]1CN(C)C(=O)Cc1ccncc1", "activity change, negative = cytotoxicity": -4.74},
      {"smiles": "Cc1cc(C(=O)COC(=O)c2ccccc2Br)c(C)n1CC1CCCO1", "note": "(stereo not drawn)", "activity change, negative = cytotoxicity": -0.177},
      {"smiles": "CCOC(=O)C1CCN(C(=O)c2sc3nc(C)nc(N4CCC(C)CC4)c3c2C)CC1", "activity change, negative = cytotoxicity": 4.07},
      {"smiles": "CN(C(=O)CSc1nc(-c2cccs2)nc2ccccc12)C1CCS(=O)(=O)C1", "note": "(stereo not drawn)", "activity change, negative = cytotoxicity": -9.43},
      {"smiles": "CC(C)=CCC/C(C)=C/CNC(=O)C[C@H]1C[C@H](C(=O)N(C(C)C)C(C)C)[C@@]2(C)c3[nH]c4cc(CCC(=O)N(C)C)ccc4c3CCN2C1=O", "activity change, negative = cytotoxicity": 6.25},
      {"smiles": "O=[N+]([O-])c1cc(S(=O)(=O)C(F)(F)F)ccc1Sc1nc2ccccc2s1", "activity change, negative = cytotoxicity": -14.7},
      {"smiles": "CS(=O)(=O)c1ccc(Sc2nc3ccccc3s2)c([N+](=O)[O-])c1", "activity change, negative = cytotoxicity": -9.91},
      {"smiles": "N#C/C(=C(\\O)Cc1ccccc1)c1nc2ccccc2[nH]1", "activity change, negative = cytotoxicity": -17.9},
      {"smiles": "C=CCOC(=O)C1=C(C)N=C2SCCC(=O)N2C1c1cccs1", "note": "(stereo not drawn)", "activity change, negative = cytotoxicity": 6.99},
      {"smiles": "CC(=O)O[C@H]1CC[C@@]2(C)C(=CC[C@H]3[C@@H]4CC[C@H](C(C)=O)[C@@]4(C)CC[C@@H]32)C1", "activity change, negative = cytotoxicity": 0.073},
      {"smiles": "C=CCNc1nc(N2CCOCC2)c(C#N)c2c1CN(C)CC2", "activity change, negative = cytotoxicity": -15},
      {"smiles": "CC(=O)N1CCOc2cc(S(=O)(=O)NCc3ccc(F)cc3)c(C)cc21", "activity change, negative = cytotoxicity": -9.5},
      {"smiles": "C[C@@H]1CN([C@H](C)CO)C(=O)CCCn2nncc2CO[C@H]1CN(C)S(=O)(=O)c1ccc2c(c1)OCCCO2", "activity change, negative = cytotoxicity": -15.3},
      {"smiles": "CCn1nnc2cc(C(=O)Nc3cc(Cl)ccc3C)ccc21", "activity change, negative = cytotoxicity": 10.6},
      {"smiles": "O=C(Sc1cccc2cccnc12)c1ccccc1Br", "activity change, negative = cytotoxicity": -2.3},
      {"smiles": "CN(c1ccccc1)S(=O)(=O)c1cccc(NC(=O)CSc2nncs2)c1", "activity change, negative = cytotoxicity": -2.43},
      {"smiles": "CCOc1ccc2nc(SC3CC(=O)N(c4ccc(C)cc4)C3=O)sc2c1", "note": "(stereo not drawn)", "activity change, negative = cytotoxicity": -18.3},
      {"smiles": "CC(C)CCNC(=O)c1cc2c(=O)[nH]c3ccccc3c2s1", "activity change, negative = cytotoxicity": -3.4},
      {"smiles": "Cc1ccc(OC(=O)CCC(=O)Oc2ccc(C)cc2C)c(C)c1", "activity change, negative = cytotoxicity": -6.33},
      {"smiles": "CCCC(c1nnnn1Cc1ccc(OC)cc1)N1CCN(c2ccccc2)CC1", "note": "(stereo not drawn)", "activity change, negative = cytotoxicity": 0.213},
      {"smiles": "CCOC(=O)C1CCN(C(=O)c2ccc(OCC(=O)Nc3cccc(C(F)(F)F)c3)c(OC)c2)CC1", "activity change, negative = cytotoxicity": -1.16},
      {"smiles": "Cc1ccccc1N/C(=N/S(=O)(=O)c1ccccc1)c1ccc(F)cc1", "activity change, negative = cytotoxicity": 3.51},
      {"smiles": "CCOC(=O)C1CCCN(S(=O)(=O)c2ccc(S(=O)(=O)N(CC)CC)cc2)C1", "note": "(stereo not drawn)", "activity change, negative = cytotoxicity": -10.4},
      {"smiles": "Cc1ccc(CNC(=O)CSc2c3c(nc4ccc(Cl)cc24)CCCC3)o1", "activity change, negative = cytotoxicity": -8.16},
      {"smiles": "CC1=NOC(=O)/C1=C\\c1ccc(-c2cc(Cl)ccc2Cl)o1", "activity change, negative = cytotoxicity": -3.66},
      {"smiles": "CCOc1cc(/C=C2\\C(=O)ON=C2C)ccc1OCc1ccccc1", "activity change, negative = cytotoxicity": -10.3},
      {"smiles": "O=C(CSc1nc2c(c(=O)n1-c1ccc(Br)cc1)SCC2)NCc1ccco1", "activity change, negative = cytotoxicity": -2.52},
      {"smiles": "Cc1cc(-n2c(C)cc(C(=O)CSc3nncn3C)c2C)no1", "activity change, negative = cytotoxicity": -14.7},
      {"smiles": "CCCC(=O)NC(=S)Nc1ccc(N2CCN(C(=O)c3cccs3)CC2)cc1", "activity change, negative = cytotoxicity": -8.86},
      {"smiles": "O=C(NCCc1ccccc1)c1ccc2c(c1)OCCO2", "activity change, negative = cytotoxicity": -7.75},
      {"smiles": "CCOC(=O)c1sc(NC(=O)CCCn2nc([N+](=O)[O-])c(Cl)c2C)c(C(=O)OCC)c1C", "activity change, negative = cytotoxicity": -11.3},
      {"smiles": "CCOC(=O)c1c(NC(=O)c2nn(CC)cc2Br)sc(C)c1C", "activity change, negative = cytotoxicity": -2.17},
      {"smiles": "COc1ccccc1N1CCN(c2ncc(C(=O)N3CCN(c4cccc(Cl)c4)CC3)c3ccccc23)CC1", "activity change, negative = cytotoxicity": -11},
      {"smiles": "O=C(Nc1cccc(S(=O)(=O)NC2=NCCC2)c1)C1CC(=O)N(c2ccc3c(c2)OCCO3)C1", "note": "(stereo not drawn)", "activity change, negative = cytotoxicity": -3.38},
      {"smiles": "C=C1C(=O)[C@@]23[C@H](O)C[C@@H]4C(C)(C)CC[C@H](O)[C@]4(C)[C@@H]2C[C@H](O)[C@@H]1[C@H]3O", "activity change, negative = cytotoxicity": -9.65},
      {"smiles": "CCc1c(O)nc(SCC(=O)Nc2ccccc2)n(-c2ccccc2)c1=O", "activity change, negative = cytotoxicity": -0.296},
      {"smiles": "O=C(CSc1nc2[nH]ncc2c(=O)[nH]1)Nc1ccccc1C(F)(F)F", "activity change, negative = cytotoxicity": -6.41},
      {"smiles": "O=C(NCCNC(=O)Oc1cccc2ccccc12)Oc1cccc2ccccc12", "activity change, negative = cytotoxicity": -9.86},
      {"smiles": "COc1cc2ncnc(N[C@H](C)c3ccccc3)c2cc1OC", "activity change, negative = cytotoxicity": -7.07},
      {"smiles": "Cc1cc(C)n(-c2cc(-n3nc(C)cc3C)ncn2)n1", "activity change, negative = cytotoxicity": -4.14},
      {"smiles": "COc1ccc(C(=O)OCC(=O)Nc2ncc([N+](=O)[O-])s2)cc1OC", "activity change, negative = cytotoxicity": -13.6},
      {"smiles": "CCn1c(C)cc(C(=O)COC(=O)c2ccccc2[N+](=O)[O-])c1C", "activity change, negative = cytotoxicity": -3.22},
      {"smiles": "CS(=O)(=O)c1ccc(C(=O)OCC(=O)N2CCOCC2)cc1[N+](=O)[O-]", "activity change, negative = cytotoxicity": -12.7},
      {"smiles": "C=C1C(=O)C23C(O)C1CCC2C12COC3(O)C(O)C1C(C)(C)CCC2O", "note": "(stereo not drawn)", "activity change, negative = cytotoxicity": -11.4},
      {"smiles": "CCO[C@@H]1OC(C(=O)NC2CC2)=C[C@H](c2coc3ccccc3c2=O)[C@H]1CCCO", "activity change, negative = cytotoxicity": -7.66}
    ]}
  ]
}
